# Measles CPE: protection of cells from measles virus | 140,000 tested, 1.5% active | AID 841 | Measles virus-infected cells, CPE protection, absorbance | protection (pct of control), % at 4 µM; in the data active = protection mostly above about 24%, no sharp cut-off; inactive = mostly below about 26%
# CYP2C9 inh: inhibitors of human CYP2C9 | CYP2C9 Supersomes, luciferin-H conversion, luminescence | inhibition, % at 5 µM | 96,000 tested, 20% active | AID 777;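 active = blocking of liver enzyme CYP2C9 beyond about 50% at 5 µM, limit read from the data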
# Target sequence (P11712 whole entry, looked up): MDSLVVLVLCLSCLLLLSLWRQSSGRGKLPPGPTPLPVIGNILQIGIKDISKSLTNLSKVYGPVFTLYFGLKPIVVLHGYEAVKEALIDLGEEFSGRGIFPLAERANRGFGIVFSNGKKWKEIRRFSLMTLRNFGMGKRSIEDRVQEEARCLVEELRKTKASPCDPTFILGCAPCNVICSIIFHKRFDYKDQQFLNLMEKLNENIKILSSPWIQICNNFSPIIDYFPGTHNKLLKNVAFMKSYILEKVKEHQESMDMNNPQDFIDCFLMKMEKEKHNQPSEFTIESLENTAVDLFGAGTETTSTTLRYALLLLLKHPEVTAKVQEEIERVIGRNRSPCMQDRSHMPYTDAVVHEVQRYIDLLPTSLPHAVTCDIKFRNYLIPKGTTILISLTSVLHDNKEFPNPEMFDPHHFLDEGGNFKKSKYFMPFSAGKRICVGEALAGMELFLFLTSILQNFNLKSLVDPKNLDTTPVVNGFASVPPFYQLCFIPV
# CYP2C9 act: CYP2C9 (human) activation. P11712. recombinant CYP2C9, luciferin-H conversion, luminescence; active compounds read high; factor 1 = untreated enzyme, 0 = blocked. activation factor at 5 µM. 96,000 tested, 1.4% active;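 active = activation factor of 2 or more for CYP2C9 at a 5 µM dose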;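 note: 0 = sulfaphenazole-blocked wells and 1 = vehicle-only wells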
# CYP2C19 activ: increases human CYP2C19 enzyme activity. P33261. recombinant CYP2C19, luciferin-H EGE luminescence; active compounds read high; 0 = fully inhibited enzyme, 1 = untreated enzyme. activation factor at 5 µM. 96,000 tested, under 10 active. AID 1025;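 active = activation factor of at least 2 at 5 µM in the primary screen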;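 note: 0 = wells with 2.5 mM tranylcypromine and 1 = vehicle-only wells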
# CYP2C19 inh: blocks human cytochrome P450 2C19; CYP2C19 Supersomes, luciferin-H EGE luminescence, 30 min; 96,000 tested, 21% active; inhibition, % at 5 µM; P33261;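 active = CYP2C19 inhibition above a set limit at 5 µM in the primary screen, cut at about 50% in these data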;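 note: plate controls were negative control wells for no effect and 2.5 mM tranylcypromine positive control for full effect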
# Starred values were filed as active, the others as inactive; x = no result given. Only some compounds are listed: those with a hit (about 22% of all), similar ones and a draw of the others.
SMILES,Measles CPE,CYP2C9 inh,CYP2C9 act,CYP2C19 activ,CYP2C19 inh
CCCCn1c(SCC(=O)c2ccccc2)nc2c1c(=O)[nH]c(=O)n2C,16.4,70.5*,0.3,0.6,43.0
COc1ccc(NCc2n[nH]nc2-c2ccccc2)cc1Cl,12.7,86.0*,0.1,0,96.9*
COc1ccc(NC(=O)C(NC(=O)c2ccc(=O)[nH]c2)c2ccc(OC)cc2)cc1 (configuration not stated),12.2,x,x,x,x
COc1ccccc1NC(=O)CN(C)S(=O)(=O)c1cc(C)ccc1OC,4.6,63.1*,0.4,0.1,93.8*
CC1CCN(S(=O)(=O)c2cc(Cl)ccc2Br)CC1,5.1,-212.9,3.1*,0,98.2*
COc1ccccc1CN(Cc1cc2c(C)ccc(C)c2[nH]c1=O)Cc1nnnn1Cc1ccco1,20.1,79.5*,0.2,0.4,59.6*
Cc1ccc(CNc2ccc(N3CCOCC3)c(C(=O)O)c2)s1,4.8,-6.4,1.1,1,-4.8
CCOC(=O)C1CCCN(S(=O)(=O)c2ccccc2)C1 (configuration not stated),7.5,5.0,0.9,0.7,32.7
C[C@]1(C(=O)O)Cc2oncc2C[C@@H]1C(=O)O,20.1,x,x,x,x
CCN1CCN(c2nc(C)c3c(n2)CCCC3=O)CC1,3.8,11.8,0.9,1.2,-17.6
COc1ccc(O[C@H]2C=C[C@@H](c3ccccc3)O[C@@H]2CO/N=C(\C)CCN2CCCCc3nc(C)c(C)cc32)cc1,23.3*,x,x,x,x
Cc1cc(C)cc(OCC(=O)Nc2cccc(-c3nnc(-c4ccco4)o3)c2)c1,13.9,79.6*,0.2,0.3,67.2*
COc1ccc(F)c(C2C(C#N)=C(N)Oc3n[nH]c(C(C)(C)C)c32)c1 (configuration not stated),3.5,42.0,0.6,0.3,69.6*
COc1cccc(CNc2nc3ccccc3n2CCN2CCCCC2)c1,2.2,52.3*,0.5,0.5,49.9
Cc1nn(C/C(C#N)=N\O)c(C)[n+]1N,16.5,-16.7,1.2,1.1,-11.8
O=S(=O)(c1cccc(S(=O)(=O)N2CCN(c3ncccn3)CC2)c1)N1CCOCC1,31.9,x,x,x,x
COc1ccc(/C=C/c2ccncc2)c2ccccc12,26.4,54.4*,0.5,0.1,88.1*
COCCNC(=O)C1CCC(Cn2c(=S)[nH]c3ccccc3c2=O)CC1 (configuration not stated),7.0,60.7*,0.4,0.5,53.3*
Cc1ccc2c(c1)c1c(n2CC(O)CN2C(=O)CNC2=O)C(=O)CCC1 (configuration not stated),7.8,7.1,0.9,0.8,23.5
COc1ccc(C)cc1S(=O)(=O)Nc1ccc(F)cc1,16.0,72.3*,0.3,0.1,87.9*
CCC(NC(=O)c1ccccc1NC(=O)c1ccco1)C(=O)NNC(=O)c1ccc(OC)cc1 (configuration not stated),10.1,x,x,x,x
COc1cc(C)c(Cl)cc1S(=O)(=O)N(C)C,8.6,-67.6,1.7,0.8,22.3
Cn1ncc(Cl)c1C(=O)Nc1cccnc1,2.2,17.5,0.8,1,2.7
Cc1ccc(C(=O)CC2(O)C(=O)N(CN3CCOCC3)c3ccccc32)cc1 (configuration not stated),13.3,7.9,0.9,0.5,54.5*
COC(=O)c1c(-c2ccc(F)cc2)csc1NC(=O)c1ccco1,3.4,63.7*,0.4,0.8,17.0
SMILES,Measles CPE,CYP2C9 inh,CYP2C9 act,CYP2C19 activ,CYP2C19 inh
CC(C)C1N=C2c3ccccc3N=C(SCC(=O)NCCc3ccc(S(N)(=O)=O)cc3)N2C1=O (configuration not stated),43.3*,-5.4,1.1,1.2,-18.6
O=C(CCSc1nc(-c2ccco2)cc(C(F)(F)F)n1)N1CCN(c2ccccc2)CC1,23.2,76.2*,0.2,0.2,81.2*
Cc1cc(NC(=O)CSc2nnnn2Cc2ccccc2)no1,6.1,x,x,x,x
c1ccc(Nc2cccc(Nc3ccccc3)c2)cc1,7.1,x,x,x,x
CCC(C)n1cnc2c(c1=O)c1nc3ccccc3nc1n2Cc1ccc2c(c1)OCO2 (configuration not stated),5.0,98.8*,0,0.2,81.1*
CCCNc1ccc(S(=O)(=O)N(CC)CC)cn1,5.1,x,x,x,x
COc1ccc(-c2csc(NC(=O)c3cc(-c4cccs4)nc4ccccc34)n2)c(OC)c1,10.1,x,x,x,x
Cc1ccc(C(=O)N/C(=C\c2sccc2C)C(=O)NCc2ccncc2)cc1,6.2,x,x,x,x
CC(C)NC(=O)c1onc(CSc2cccc3ccccc23)c1C(=O)O,13.2,95.2*,0,0.7,31.8
COc1ccc(-c2cc(C(F)(F)F)n3ncc(C(=O)NCc4ccco4)c3n2)cc1,4.2,54.3*,0.5,0.5,50.6*
CC(C)CCNC(=O)C(c1cccs1)N(CC1CCCO1)C(=O)Cn1nnc2ccccc21 (configuration not stated),12.8,12.8,0.9,1,1.7

# Compound activity from PubChem BioAssay.
